In ChEMBL document CHEMBL1961873, “Compounds: GSK PKIS; Assays: Nanosyn kinase panel” (2012) one finds inhibition data, which are given here for 9 molecules.

The target in test [1] is Serine/threonine-protein kinase 26 (Homo sapiens) (UniProt Q9P289). The settings on record: at 1 µM.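 Also: mean inhibition of MST4 kinase activity, reported from the GSK PKIS inhibitor-set screening panel.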
Test [2] concerns the target Serine/threonine-protein kinase PAK 1 (Homo sapiens) (UniProt Q13153). Particulars: at 0.1 µM.
Test [3] has the same target. The settings on record: at 1 µM.
For test [4], the target named is Serine/threonine-protein kinase PAK 2 (Homo sapiens) (UniProt Q13177). The settings on record: at 0.1 µM.
The target is the same in test [5]. The settings on record: at 1 µM.
Test [6] concerns the target Serine/threonine-protein kinase PAK 3 (Homo sapiens) (UniProt O75914). The settings on record: at 0.1 µM.
The target is the same in test [7]. Particulars: at 1 µM.
Test [8] addresses Serine/threonine-protein kinase PAK 5 (Homo sapiens) (UniProt Q9P286). The settings on record: at 0.1 µM.
Test [9] shares this target. Particulars: at 1 µM.
Test [10] addresses Serine/threonine-protein kinase PAK 6 (Homo sapiens) (UniProt Q9NQU5). Particulars: at 1 µM.
For test [11], the system named is Tyrosine-protein kinase ABL1 (Homo sapiens), P00519 [E255K]. The settings on record: at 0.1 µM.
For test [12] the test system is unchanged. Particulars: at 1 µM.
Test [13] relates to Tyrosine-protein kinase ABL1 (Homo sapiens), P00519 [H396P]. The settings on record: at 0.1 µM.
For test [14] the test system is unchanged. The settings on record: at 1 µM.
Test [15] deals with Tyrosine-protein kinase ABL1 (Homo sapiens), P00519 [M351T]. Particulars: at 0.1 µM.
Test [16] has the same test system. Particulars: at 1 µM.
The test system of test [17] is Tyrosine-protein kinase ABL1 (Homo sapiens), P00519 [Q252H]. The settings on record: at 0.1 µM.
The test system is the same in test [18]. The settings on record: at 1 µM.
Test [19] deals with Tyrosine-protein kinase ABL1 (Homo sapiens), P00519 [T315I]. The settings on record: at 0.1 µM.
For test [20], the target named is Serine/threonine-protein kinase PAK 6 (Homo sapiens) (UniProt Q9NQU5). Particulars: at 0.1 µM.
Serine/threonine-protein kinase PAK 6 (Homo sapiens), sequence (Q9NQU5 whole entry, looked up): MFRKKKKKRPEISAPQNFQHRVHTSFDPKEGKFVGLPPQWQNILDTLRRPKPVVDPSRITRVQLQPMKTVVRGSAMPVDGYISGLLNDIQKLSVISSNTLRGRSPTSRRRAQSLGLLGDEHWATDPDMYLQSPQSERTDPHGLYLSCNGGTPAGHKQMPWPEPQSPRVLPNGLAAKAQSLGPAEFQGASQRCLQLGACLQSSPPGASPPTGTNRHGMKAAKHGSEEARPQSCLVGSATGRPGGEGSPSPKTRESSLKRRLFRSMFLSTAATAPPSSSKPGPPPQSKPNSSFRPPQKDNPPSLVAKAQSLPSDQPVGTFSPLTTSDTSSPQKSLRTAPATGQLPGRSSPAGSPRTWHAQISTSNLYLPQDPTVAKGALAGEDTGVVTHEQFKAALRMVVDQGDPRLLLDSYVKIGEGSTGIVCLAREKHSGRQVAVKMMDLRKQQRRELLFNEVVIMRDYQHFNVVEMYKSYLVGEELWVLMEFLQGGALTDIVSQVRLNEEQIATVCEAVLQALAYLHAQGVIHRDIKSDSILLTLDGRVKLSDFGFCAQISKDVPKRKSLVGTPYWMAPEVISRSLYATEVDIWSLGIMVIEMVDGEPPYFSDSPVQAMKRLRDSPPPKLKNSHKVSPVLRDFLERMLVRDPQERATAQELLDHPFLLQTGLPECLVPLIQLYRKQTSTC

Serine/threonine-protein kinase PAK 2 (Homo sapiens), sequence (Q13177 whole entry): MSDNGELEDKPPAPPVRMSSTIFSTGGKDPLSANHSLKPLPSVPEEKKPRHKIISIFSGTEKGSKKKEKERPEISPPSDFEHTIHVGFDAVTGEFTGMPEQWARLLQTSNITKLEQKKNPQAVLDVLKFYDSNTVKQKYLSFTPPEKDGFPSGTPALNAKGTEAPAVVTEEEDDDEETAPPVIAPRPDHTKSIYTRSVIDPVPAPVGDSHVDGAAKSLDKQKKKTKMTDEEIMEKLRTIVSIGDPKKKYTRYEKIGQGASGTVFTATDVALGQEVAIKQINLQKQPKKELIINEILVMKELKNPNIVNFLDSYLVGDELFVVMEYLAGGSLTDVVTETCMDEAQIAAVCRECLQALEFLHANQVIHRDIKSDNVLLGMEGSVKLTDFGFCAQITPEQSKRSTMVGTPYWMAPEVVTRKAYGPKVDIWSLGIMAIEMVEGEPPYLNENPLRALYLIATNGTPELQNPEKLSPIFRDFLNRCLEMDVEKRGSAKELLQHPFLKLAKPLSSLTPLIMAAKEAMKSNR
Serine/threonine-protein kinase PAK 3 (Homo sapiens), sequence (O75914 whole entry, looked up): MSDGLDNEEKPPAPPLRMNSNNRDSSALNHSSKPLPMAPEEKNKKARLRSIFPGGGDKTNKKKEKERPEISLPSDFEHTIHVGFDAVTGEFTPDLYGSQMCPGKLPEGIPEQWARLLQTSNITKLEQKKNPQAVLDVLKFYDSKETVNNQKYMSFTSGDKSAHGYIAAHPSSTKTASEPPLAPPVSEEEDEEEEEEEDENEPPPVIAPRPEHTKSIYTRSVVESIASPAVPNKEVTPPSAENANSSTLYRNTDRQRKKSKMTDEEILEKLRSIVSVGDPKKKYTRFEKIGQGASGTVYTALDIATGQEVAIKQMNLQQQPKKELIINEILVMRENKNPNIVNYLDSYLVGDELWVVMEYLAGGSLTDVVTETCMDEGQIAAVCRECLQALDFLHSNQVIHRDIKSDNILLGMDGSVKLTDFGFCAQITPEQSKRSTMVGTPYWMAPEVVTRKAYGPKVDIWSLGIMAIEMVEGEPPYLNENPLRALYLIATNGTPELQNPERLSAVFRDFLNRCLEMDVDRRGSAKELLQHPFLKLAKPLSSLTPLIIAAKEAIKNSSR
Serine/threonine-protein kinase PAK 5 (Homo sapiens), sequence (Q9P286 whole entry, looked up): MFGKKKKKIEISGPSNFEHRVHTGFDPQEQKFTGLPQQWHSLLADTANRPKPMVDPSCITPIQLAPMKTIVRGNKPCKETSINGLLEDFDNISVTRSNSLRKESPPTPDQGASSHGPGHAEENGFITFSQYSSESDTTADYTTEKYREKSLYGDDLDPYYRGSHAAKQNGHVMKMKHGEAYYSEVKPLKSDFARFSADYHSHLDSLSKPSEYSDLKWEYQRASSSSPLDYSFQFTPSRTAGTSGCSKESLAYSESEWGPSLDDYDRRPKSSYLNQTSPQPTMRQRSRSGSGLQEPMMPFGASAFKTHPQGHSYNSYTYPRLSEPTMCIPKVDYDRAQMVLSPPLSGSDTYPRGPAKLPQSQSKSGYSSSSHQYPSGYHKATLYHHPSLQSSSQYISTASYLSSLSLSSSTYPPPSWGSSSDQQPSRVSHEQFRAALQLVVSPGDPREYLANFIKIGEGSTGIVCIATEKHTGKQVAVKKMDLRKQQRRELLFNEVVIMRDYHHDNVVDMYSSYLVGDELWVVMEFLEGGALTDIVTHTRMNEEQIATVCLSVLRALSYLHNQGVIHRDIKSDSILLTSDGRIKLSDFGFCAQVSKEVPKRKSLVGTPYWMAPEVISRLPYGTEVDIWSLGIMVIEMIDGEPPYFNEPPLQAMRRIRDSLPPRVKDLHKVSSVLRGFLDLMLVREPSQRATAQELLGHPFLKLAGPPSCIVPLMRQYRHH
Serine/threonine-protein kinase 26 (Homo sapiens), sequence (Q9P289 2-416 limits assumed): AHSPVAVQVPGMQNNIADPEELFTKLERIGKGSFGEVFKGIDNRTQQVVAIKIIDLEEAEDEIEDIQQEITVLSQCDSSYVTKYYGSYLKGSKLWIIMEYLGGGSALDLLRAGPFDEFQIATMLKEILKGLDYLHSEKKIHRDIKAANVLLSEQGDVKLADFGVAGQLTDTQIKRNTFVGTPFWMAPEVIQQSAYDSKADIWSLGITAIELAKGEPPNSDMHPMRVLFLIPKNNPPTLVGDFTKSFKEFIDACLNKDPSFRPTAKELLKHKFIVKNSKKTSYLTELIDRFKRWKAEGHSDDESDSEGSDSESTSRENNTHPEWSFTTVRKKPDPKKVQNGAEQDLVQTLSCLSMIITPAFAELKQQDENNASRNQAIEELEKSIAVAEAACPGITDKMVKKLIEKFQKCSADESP
Serine/threonine-protein kinase PAK 1 (Homo sapiens), sequence (Q13153 whole entry): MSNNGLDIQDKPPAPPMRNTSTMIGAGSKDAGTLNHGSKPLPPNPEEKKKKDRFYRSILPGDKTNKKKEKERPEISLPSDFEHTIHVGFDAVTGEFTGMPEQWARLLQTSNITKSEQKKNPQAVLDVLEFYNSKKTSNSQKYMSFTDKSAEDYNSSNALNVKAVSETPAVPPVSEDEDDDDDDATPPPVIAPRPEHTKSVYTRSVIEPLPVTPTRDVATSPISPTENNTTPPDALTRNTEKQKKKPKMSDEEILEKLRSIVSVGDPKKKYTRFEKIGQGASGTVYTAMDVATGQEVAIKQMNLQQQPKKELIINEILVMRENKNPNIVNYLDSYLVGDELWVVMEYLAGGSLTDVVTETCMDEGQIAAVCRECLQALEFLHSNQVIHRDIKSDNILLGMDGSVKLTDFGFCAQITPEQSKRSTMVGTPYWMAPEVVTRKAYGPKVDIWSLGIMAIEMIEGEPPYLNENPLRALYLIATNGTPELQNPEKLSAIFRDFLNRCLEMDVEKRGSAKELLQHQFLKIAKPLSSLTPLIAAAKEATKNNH

Regarding `Cc1cc(-c2ccccn2)cc(C)c1/C=C/c1cncc(-c2nn[nH]n2)c1`, the inhibition – broadly, the relative decrease from the control value, in per cent – was 5.19% in test [1]; 6.38% in test [2]; 6.81% in test [3]; 1.95% in test [4]; 2.95% in test [5]; 4.9% in test [6]. The inhibition in [7] was 5.22%; in [8], 1.64%; in [9], 0.08%; in [10], -5.17%; in test [11], -0.88%; in [12], 3.22%. Further, the inhibition in test [13] is 3.18%; in test [14], 8.77%; in test [15], 0.81%; in test [16], 5.63%; in [17] it was 3.34%; in [18] it was 9.01%. For the same molecule, the inhibition in test [19] was found to be 0.21%.

Take `C[C@@H](Oc1cc(-n2cnc3ccc(OCC4CCN(C)CC4)cc32)sc1C(N)=O)c1ccccc1C(F)(F)F`: the inhibition was -2.64% in test [2]; 0.44% in test [3]; -1.54% in [4]; -2.14% in test [5]; -1.81% in test [6]; 0.3% in test [7]. Also, the inhibition was -2.43% in [8]; -1.92% in test [9]; 1.47% in test [20]; -0.65% in [10]; -1.19% in test [11]; 0.71% in [12]. Also, the inhibition in test [13] was -1.32%; in test [14], 1.14%; in test [15], 0.4%; in [16] it was 2.58%; in [17], -0.85%; in test [18], 1.8%. In addition, the inhibition in [19] came to 0.36%.

As for `Cc1ccc(NC(=O)CC2CC2)cc1-c1ccc(C(=O)NCC2CC2)cc1`, the inhibition was 0.9% in test [1]; 5.24% in test [2]; 4.74% in [3]; 1.76% in test [4]; 1.56% in test [5]; 3.33% in test [6]. For the same molecule, the inhibition in [7] is 4.25%; in [8] it was 6.64%; in test [9], 5.74%; in [10] it was 1.56%; in [11] it was 4.24%; in [12], 5.26%. Moreover, the inhibition in test [13] was 6.77%; in test [14] it was 3.96%; in test [15], 4.32%; in test [16], 3.09%; in test [17], 6.39%; in test [18], 4.54%. In test [19], the inhibition came to 2.14%.

Turning to `Cc1ccc(Nc2ccnc(Nc3cccc(C(N)=O)c3)n2)cc1O`, the inhibition in test [1] worked out at 2.75%; in [2] it was 5.46%; in test [3], 8.57%; in [4] it was 1.77%; in test [5], 1.45%; in [6] it was 3.06%. The inhibition came to 3.98% in [7]; 5.17% in test [8]; 11.2% in test [9]; 4.03% in [10]; 71.2% in test [11]; 93.4% in test [12]. Besides, the inhibition in [13] amounted to 76.5%; in test [14], 94.4%; in [15], 74.4%; in test [16] it was 95%; in test [17], 67.6%; in [18], 91.5%. Besides, the inhibition in test [19] was determined as 7.09%.

As for `CN(C)CCCn1c(-c2nonc2N)nc2cnccc21`, the inhibition in test [1] was -1.75%; in [2] it was 6.36%; in test [3], 9.52%; in [4], 1.48%; in test [5], 2.17%; in test [6] it was 4.61%. The inhibition in test [7] is 5.23%; in test [9] it was -5.06%; in [20] it was 7.58%; in test [10], -2.15%; in test [11], 3.28%; in test [12], 4.1%. Also, the inhibition in test [13] is 2.64%; in [14], 1.22%; in test [15] it was 1.53%; in [16], 3.51%; in test [17] it was 3.76%; in test [18] it was 2.62%. Further, the inhibition in test [19] is 2.51%.

Consider `NC(=O)c1cccc(Nc2nccc(Nc3cccc(F)c3)n2)c1`, for which the inhibition in [1] stood at 2.97%; in test [2] it was 0.29%; in test [3], 2.79%; in test [4], 0.32%; in test [5], 0.69%; in test [6] it was 0.23%. Besides, the inhibition in test [7] was 2.37%; in test [8], -1.35%; in [9], 1.21%; in test [10] it was -5.46%; in test [11] it was 7.73%; in test [12], 47%. For the same molecule, the inhibition in test [13] amounted to 9.26%; in test [14], 56.1%; in test [15] it was 9.02%; in [16], 57.7%; in test [17], 9.5%; in [18], 53.9%. Besides, the inhibition in [19] was determined as 1.3%.

Turning to `COC(=O)c1ccc2c(c1)C(=Cc1cc(Br)c(O)c(Br)c1)C(=O)N2`, the inhibition came out at 15.1% in [1]; 8.19% in test [2]; 10.1% in test [3]; 1.7% in [4]; 1.99% in [5]; 4.21% in test [6]. Moreover, the inhibition in test [7] is 5.43%; in test [8], 7.06%; in test [9], 10.8%; in [10], -6.8%; in [11] it was 2.18%; in test [12] it was 13.1%. For the same molecule, the inhibition was found to be 4.03% in test [13]; 14.9% in test [14]; 0.64% in test [15]; 12.9% in test [16]; 2.75% in test [17]; 15.8% in [18]. The inhibition in test [19] amounted to 1.82%.

Consider `CS(=O)(=O)CCNCc1nc(-c2ccc3ncnc(Nc4ccc(OCc5cccc(C(F)(F)F)c5)cc4)c3c2)cs1`, for which the inhibition in [1] is 1.5%; in [2] it was 1.25%; in test [3], 3.12%; in test [4], -0.05%; in test [5], -0.1%; in test [6], 2.76%. The inhibition is 5.04% in [7]; 2.81% in [8]; 1.26% in test [9]; -5.71% in test [10]; 0.56% in test [11]; 1.8% in [12]. The inhibition in test [13] worked out at 2.03%; in [14] it was 2.31%; in [15], 1.36%; in [16], 1.22%; in test [17] it was 1.8%; in test [18], 1.75%. The inhibition in [19] is 0.33%.

Consider `C[C@@H](Oc1cc(-n2cnc3ccc(OC[C@@H](O)CO)cc32)sc1C(N)=O)c1ccccc1Cl`, for which the inhibition in [1] is 1.05%; in [2], -2.19%; in [3], 1.45%; in test [4], -2.74%; in [5], -0.42%; in test [6] it was -2.28%. Further, the inhibition is -0.49% in test [7]; -7.17% in test [8]; -4.24% in [9]; -7.41% in test [20]; -6.36% in test [10]; 0.24% in [11]. The inhibition in [12] was 5.92%; in [13], 0%; in test [14] it was 9.51%; in test [15] it was 1.32%; in test [16], 8.84%; in test [17] it was -1.76%. Moreover, the results for the inhibition in test [18] and in test [19] were 8.32% and -0.17%, respectively.
